Source: PubChem (several laboratories)
Calb FLC = C. albicans growth inhibition with fluconazole, primary screen, CaCi-2 strain, Alamar Blue fluorescence | C. albicans CaCi-2 (fluconazole-resistant clinical isolate) + fluconazole, 48 h | growth inhibition, % (concentration not given with the values) | actives 0.57% (n = 300,000);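 active means growth inhibition above about 58% in most replicates, limit read from the data, passing the limit was not always enough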;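 further: all wells also contain fluconazole at 8 µg/ml as a sub-toxic cotreatment; 0% = median of DMSO wells and 100% = median of geldanamycin control wells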
TIM10 inh = growth inhibitors of isogenic TIM10 control yeast, primary screen, counter-screen for tim10-1 yeast inhibitor project, luminescence, uHTS. S. cerevisiae TIM10 strain growth, BacTiter-Glo luminescence, 24 h. inhibition, % at 10 µM. actives 1.4% (n = 330,000). AID 463195, 2010;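 active means inhibition of 40% or more at the single tested concentration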;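 further: wild-type TIM10 isogenic control strain grown at permissive 25 °C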
SKKanGAS inh = S. pyogenes SKKanGAS growth inhibitors in kanamycin, primary screen, streptokinase expression inhibitor project, SKKanGAS strain, BacTiter-Glo luminescence; AID 1662, 2009; inhibition, % at 7.5 µM; 6 h; actives 1.3% (n = 300,000);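 active means mean replicate score, as percent of positive control median, at least 50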;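 further: strain carries kanamycin resistance gene driven by streptokinase promoter and grows in 40 µg/ml kanamycin; loss of luminescence reflects streptokinase promoter inhibition or plain growth inhibition; 0% = median of DMSO wells and 100% = positive control at its reference dose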
tim10-1 inh = growth inhibitors of tim10-1 mutant yeast, primary screen, luminescence, uHTS | inhibition, % at 20 µM | actives 2.2% (n = 330,000) | S. cerevisiae tim10-1 ts strain growth, BacTiter-Glo, 24 h;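 active means inhibition of at least 40%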;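 further: mutant grown at 25 °C; 0% = DMSO wells with yeast and 100% = wells holding no yeast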
PfHsp90 yeast 2 = growth inhibition of PfHsp90-expressing yeast, primary screen, antimalarial PfHsp90 inhibitor project, S. cerevisiae, BacTiter-Glo luminescence, single point, set 2 | BacTiter-Glo ATP, 48 h; yeast lacking PDR1 and PDR3 efflux regulators | inhibition, % at 9.4 µM | actives 0.32% (n = 310,000) | AID 504621, 2011;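 active means every replicate shows inhibition above about 80%, whatever the replicate mean, limit read from the data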;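 further: 0% = DMSO neutral controls and 100% = 20 µM radicicol positive controls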
tim23-1 inh = growth inhibitors of tim23-1 mutant yeast, primary screen, luminescence, uHTS; S. cerevisiae tim23-1 growth, BacTiter-Glo luminescence, 24 h; inhibition, % at 20 µM; actives 1.3% (n = 330,000); AID 463212, 2010;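 active means growth inhibition of the mutant yeast at or above 50%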;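 further: temperature-sensitive mutant grown at 25 °C; plate controls were DMSO-treated mutant yeast for no effect and medium wells lacking yeast for full effect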
tim10-1 conf = growth inhibitors of tim10-1 mutant yeast, confirmation, single concentration, luminescence, S. cerevisiae. AID 463213, 2010. inhibition, % at 20 µM. actives 56% (n = 7,400). shares compounds with tim10-1 inh. S. cerevisiae tim10-1 ts strain growth, BacTiter-Glo, 24 h;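 active means inhibition of yeast growth at or above a set limit in either of two repeat tests at 20 µM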;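 further: tim10-1 mutant grown at permissive 25 °C to find synthetic lethal compounds; 0% = DMSO yeast wells and 100% = medium wells without yeast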
Active calls of the source: *; ? = inconclusive; · = no result given. Rows were chosen to be rich in hits. Some 4.7% of all compounds tested hit in one or more screens of this group.

SMILES	Calb FLC	TIM10 inh	SKKanGAS inh	tim10-1 inh	PfHsp90 yeast 2	tim23-1 inh	tim10-1 conf
CN(C)CCC(=O)C(Cc1ccccc1)c1ccccc1 (stereo not given)	-23.2	22.7	-5.9	45.1*	-23.1	31.2	45.0*
Cc1cc(C)cc(NC(=S)NCc2ccc3[nH]c4c(c3c2)CCCC4)c1	-11.8	34.7	18.0	40.7*	-25.2	39.2	25.9
CCOC(=O)CSc1nc(C2CC2)nc2ccccc12	-12.2	20.2	-2.2	40.2*	-10.8	28.9	2.6
COc1ccc(Cc2ccccc2C(=O)O)cc1	·	·	·	·	-22.6	·	·
COc1ccccc1NC(=O)Cn1c2ccccc2c2nc3n(c(=O)c21)CCS3	-29.1	6.9	1.5	42.0*	·	-2.0	20.1
C/C(=N\NC(=O)c1cc(Br)ccc1O)c1ccccn1	31.7	11.3	97.3*	11.7	7.3	-1.7	·
NNC(=O)c1cc2sccc2s1	5.3	15.4	32.1	-8.7	-22.3	9.6	·
O=S(=O)(c1ccc2c(c1)OCCO2)N1CCC(n2nnc3cc(F)ccc32)CC1	16.7	34.8	-0.5	42.0*	·	34.3	30.4
COc1ccc(-c2ccc(=O)n(CC(=O)Nc3nnc(C(C)C)s3)n2)cc1OC	7.2	12.6	-0.9	14.9	-28.0	-11.2	·
COc1ccc(C2NC(=S)NC(O)(C(F)(F)F)C2C(=O)c2cccs2)cc1 (stereo not given)	0.2	2.0	1.0	42.6*	·	15.4	15.8
COc1ccc(-n2c(C)cc(C(=O)CSc3nnc(-c4ccoc4C)n3C)c2C)cc1	-5.7	4.0	-2.0	40.2*	0.4	24.8	19.2
C[C@H](NC(=O)c1ncn(Cc2ccccc2)c1C(=O)N[C@@H](C)c1ccccc1)c1ccccc1	·	0.4	·	20.0	·	17.0	·
CC(C)(C)CC(=O)NC(=S)NCCc1ccccc1	-21.3	28.7	-6.0	37.1	-22.9	38.1	·
CCOc1ccc(NC(=O)OCCN2CCN(CCc3ccccc3)C(C)C2)cc1 (stereo not given)	·	·	·	·	2.6	·	·
COc1ccc(C(CNC(=O)c2oc3cc(Br)ccc3c2C)N2CCCCC2)cc1 (stereo not given)	-17.6	35.4	-9.9	42.0*	-6.2	30.1	-17.1
Cc1ccn2c(Nc3ccc4c(c3)OCO4)c(-c3ccc(O)cc3)nc2c1	27.8	19.4	21.2	20.6	34.6	22.5	·
COC(=O)c1cccc(NC(=S)N2CCN(c3ccccc3F)CC2)c1	19.3	12.1	-5.3	35.3	5.2	16.6	·
CSc1ccc(S(=O)(=O)NCc2ccccc2)cc1	0.0	6.8	-9.2	45.8*	-5.3	41.5	31.4*
COc1ccc(C(=O)N/C(=C\c2ccccc2)C(=O)Nc2ccc(C(=O)NCC(=O)O)cc2)cc1	3.7	6.6	0.8	9.2	10.1	-0.3	·
COc1ccccc1-c1cc(C(=O)NCc2ccccc2)no1	-19.3	27.4	-21.6	43.6*	16.9	41.0	25.6
COc1ccccc1Nc1cc(C)nc(Nc2ccccc2OC)n1	·	34.0	·	40.3*	-16.8	42.0	23.8
COC(=O)[C@]1(Cc2ccccc2)N[C@H](c2ccc(-c3ccccc3)cc2)[C@@H]2C(=O)N(C)C(=O)[C@@H]21	-13.6	13.5	2.4	44.6*	11.9	18.2	18.8
Cc1cc(C)c(S(=O)(=O)Nc2ccccc2C(=O)N2CCCC2)c(C)c1	-2.7	15.9	0.1	13.7	15.4	27.2	·
COc1ccc(/C=N/Nc2ncnc(Cl)c2N)cc1OC	-1.6	-4.7	-6.8	4.9	19.7	8.5	·
COc1ccc(S(=O)(=O)N2CCOC23CCN(S(C)(=O)=O)CC3)cc1	-3.2	3.4	-2.0	3.8	·	-1.5	·
SMILES	Calb FLC	TIM10 inh	SKKanGAS inh	tim10-1 inh	PfHsp90 yeast 2	tim23-1 inh	tim10-1 conf
CC1(C)CCCN(C(=O)c2ccc3c(c2NCCO)C(=O)c2ccccc2C3=O)C1	16.9	27.8	4.0	43.0*	5.0	42.6	21.9
S=C(Nc1ccc(Cl)cc1)N(CCCN1CCOCC1)Cc1cccs1	35.0	-14.5	0.4	40.9*	-2.5	16.8	7.9
c1ccc(-c2nc3ccccn3c2NCc2ccc3c(c2)OCO3)cc1	-46.3	27.5	-3.4	36.7	-30.1	34.4	·
O=C(CSc1nnc(-c2ccccc2)n1-c1ccccc1)c1cccs1	?	20.1	-0.9	46.0*	·	33.8	25.5
CCCCN(C)S(=O)(=O)c1cc(Br)cc2c1N(C(=O)C1CC1)CC2	9.1	31.7	-7.9	41.8*	-18.7	40.8	32.1*
CCC(C)(C(=O)Nc1ccc(OC)cc1)N(C)C(=O)Cn1nnnc1N (stereo not given)	7.6	-13.2	-13.7	9.0	-2.1	6.8	·
Cc1ccnc(NC(=O)COC(=O)C2COc3ccccc3O2)n1 (stereo not given)	-16.4	-2.6	·	64.0*	·	-3.3	10.1
CC(C)Cn1c(N)c(C(=O)CSc2ccccc2)c(=O)n(C)c1=O	0.0	·	9.7	·	-17.8	·	·
COc1ccc(OC)c(S(=O)(=O)N2CCN(C(=O)CCc3ccccc3)CC2)c1	3.3	7.7	-0.8	19.9	15.4	13.2	·
Cc1ccc(C(=O)Oc2ccc(Cl)c3cccnc23)cc1[N+](=O)[O-]	19.1	9.8	51.3*	40.6*	-19.0	39.2	22.4
Cc1ccc(NS(=O)(=O)c2ccc(Cl)c(C(=O)Nc3cccc(C(=O)O)c3)c2)cc1	-5.8	-4.2	5.6	5.2	-5.0	15.4	·
O=C(c1ccccc1Br)N1N=C(c2ccccc2)CC1c1ccccc1F (stereo not given)	-6.5	29.3	19.4	50.5*	-26.7	46.3	48.0*
CCc1ccc(NC2=NCC(=O)N2c2ccc3c(c2)OCCO3)cc1	4.5	-6.8	-1.4	41.6*	15.0	19.0	15.6
Cc1nc2ccc(Nc3nc4cc(S(=O)(=O)N5CCOCC5)ccc4o3)cc2s1	5.8	37.6	5.8	44.6*	6.5	32.9	33.8*
COc1ccc(C(=O)O/N=C(\N)c2ccccc2Cl)cc1OC	-3.7	29.4	0.8	62.9*	20.7	31.4	52.5*
COc1c2c(c(CCC(=O)O)c3c1C=CC(C)(C)O3)OC(C)(C)C=C2	·	·	·	·	-1.6	·	·
COc1ccc(CCNC(=O)C(=O)NCC2OCCN2S(=O)(=O)c2cccs2)cc1 (stereo not given)	-13.7	-0.8	31.5	6.3	-8.7	10.1	·
COc1ccc2c(c1)[nH]c1c(=O)n(CCN(C)C)cnc12	-1.3	16.9	-1.5	5.2	11.8	1.1	·
O=C(c1ccc(Sc2cccc(Cl)c2)c([N+](=O)[O-])c1)N1CCN(c2ccccn2)CC1	-11.7	14.8	14.6	41.0*	·	20.1	21.2
